Data from PubChem BioAssay AID686978 (National Center for Advancing Translational Sciences (NCATS), 2013).
Screen size: about 420,000 compounds; about 64,000 (15%) were called active. Another 27% or so got no clear call; they are omitted. The call rests on the fitted dose curve; in most records, active means well fitted inhibition curve with a large enough effect; inconclusive means small, poorly fitted or top-dose-only effect; inactive means flat fitted curve, though single readings scatter. The list is a sample of the results. Where a call stands in place of a potency, no number is given.

Assay: qHTS for Inhibitors of human tyrosyl-DNA phosphodiesterase 1 (TDP1): qHTS in cells in absence of CPT; further: nearly all actives have a fitted effect of over 55% in size
Settings: DT40 Tdp1-/- hTDP1 cells, no CPT, ATP luminescence, 48 h; activity change, negative = growth inhibition: at 46.2 µM (top of the series)
Method in brief: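 Chicken DT40 Tdp1-/- cells complemented with human TDP1, screened without camptothecin (DMSO vehicle only), 400 cells/well. Compounds pin-transferred, cells incubated at 37 °C for at least 48 hr. Growth read as ATP-dependent luminescence (CellTiter-Glo, 30 min at RT).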
Potency means the concentration at half of the fitted maximal effect.

Compound | Potency
Cc1ccc(COc2ccc(/C=N/NC(=O)CN3CCCCC3)cc2)cc1 | inactive
COc1cc(NS(=O)(=O)c2ccccc2)ccc1-n1nc(C)cc1C | inactive
CCOc1ccccc1CN1CCN(C2CCC2)CC1CCO (centres undefined) | inactive
CCOC(=O)/C(=N\Nc1ccccc1[N+](=O)[O-])c1csc(Nc2ccccc2)n1 | 16.4 µM (active)
COc1ccc(NC(=O)COC(=O)c2ccncc2)c(OC)c1 | inactive
CC(C)C[C@@H](CO)N1CCN(Cc2ccc(O)cc2)CCC1=O | inactive
CC(Oc1ccc(Cl)cc1)C(=O)OCC(=O)Nc1ncc(Cl)cc1Cl (centres undefined) | inactive
Nn1c(SCc2ccccc2)nnc1C1CCCCC1 | inactive
O=C(Nc1c(-c2ccccc2)nc2c(Br)cc(Br)cn12)c1ccco1 | inactive
Cc1cc(C)cc(NS(=O)(=O)c2ccc(Oc3ncc(C(F)(F)F)cc3Cl)cc2)c1 | 13 µM (active)
COc1ccccc1-c1nnc(SCC(=O)Nc2cc(C)on2)o1 | inactive
COc1cccc(N2CC(C(=O)NCc3n[nH]c(=O)c4ccccc34)CC2=O)c1 (centres undefined) | inactive
OC[C@H]1O[C@@H](c2nc(-c3nc(-c4ccc(F)cc4)no3)cs2)[C@H](O)[C@@H](O)[C@H]1O | inactive
O=C(c1ccco1)n1nc(-c2ccc(Cl)cc2)nc1NCc1ccccc1 | 18.4 µM (active)
CCOC(=O)c1c(C)oc2nc(C)nc(Nc3ccc(CC)cc3)c12 | inactive
Cc1ccc(-c2nc(C#N)c(NCCCn3ccnc3)o2)cc1 | inactive
COCCNc1ncnc2c1ncn2[C@H]1CN(CCN2CCOCC2)C[C@@H](CO)O1 | inactive
OCCc1ccc(NCCc2ccco2)cc1 | inactive
Cc1cc(C)cc(OCC(=O)Nc2ccc(S(=O)(=O)Nc3ccccn3)cc2)c1 | inactive
O=C(CN1CCOCC1)Nc1cccc([N+](=O)[O-])c1 | inactive
COC(=O)c1ccc(-c2nc3cc(NC(C)=O)ccc3o2)cc1 | inactive
Cn1ncc(Br)c1C(=O)NC1CCCC1 | inactive
O=C1C=C(c2ccccc2)CCC1 | inactive
CC(C)(C)NC(=O)C(=O)NN=C1CCCCCCC1 | inactive
CN(C)c1ccc(NC(=O)c2ccncc2)c2ccccc12 | inactive
CCOc1ccc(N(CC)S(=O)(=O)N2CCCC(C(=O)NCc3ccc(SC)cc3)C2)cc1 (centres undefined) | 20.6 µM (active)
COc1ccc(C(=O)NC(=S)Nc2ccc(Cl)cn2)cc1OC | inactive
Cc1ccc(SCCC(=O)NC(C(C)C)C(C)C)cc1 | inactive
COc1ccc(S(=O)(=O)N2CCC(C(=O)N3CCOCC3)CC2)cc1OC | inactive
